Data reported in PubChem BioAssay (Tox21).
Inconclusive results are not listed. Activity calls are given as the source filed them. Unless noted, the call rests on the fitted dose curve; in most records, active means well fitted curve in the direction sought with a large enough effect in the repeat runs; inconclusive means weak or mixed curves; inactive means no such curve, though single readings can be large; an effect the other way counts as inactive or inconclusive.

Tests used:
[1] = qHTS assay for small molecule agonists of the p53 signaling pathway (AID 651631; calls by dose curve; further: nearly all actives have a fitted effect of over 15% in size)
Outline: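 HCT-116 p53RE-bla reporter line, 16 h compound treatment at 37 °C, then fluorescence after 2 h with B/G FRET substrate.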

[2] = qHTS assay for small molecules that induce genotoxicity in human embryonic kidney cells expressing luciferase-tagged ATAD5 (AID 651632); further: nearly all actives have a fitted effect of over 15% in size
Outline: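 Cells were seeded at 2,000 per well, dosed with compound, and incubated 16 hr at 37C in 5% CO2. Luciferase activity was then quantified after a 30 min room-temperature incubation with Amplite.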

[3] = qHTS assay for small molecule agonists of the p53 signaling pathway - cell viability (AID 651633; calls by dose curve;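 further: p53RE-bla HCT reporter cells with a stable beta-lactamase p53 reporter; series mostly up to about 83 µM; nearly all actives have a fitted effect of over 30% in size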)
Outline: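 p53RE-bla cells, seeded at 4,000 per well and rested 5 h at 37 C/5% CO2, received compounds in DMSO for 16 h at 37 C. CellTiter-Glo was then added, and luminescence was read after 30 min at room temperature to gauge cytotoxicity.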

[4] = qHTS assay for small molecules that induce genotoxicity in human embryonic kidney cells expressing luciferase-tagged ATAD5 - cell viability (AID 651634; calls by dose curve; further: nearly all actives have a fitted effect of over 25% in size; further: potency means the concentration at half of the fitted maximal effect)
Outline: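 Cells (HEK293T, luciferase-tagged ATAD5) are seeded at 2,000 per well, dosed with compound or DMSO vehicle, and incubated 15.5 hr at 37C and 5% CO2. CellTiter-Fluor is added for 30 min before fluorescence is measured.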

[5] = qHTS assay for small molecule disruptors of the mitochondrial membrane potential - cell viability (AID 720634; calls by dose curve;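 further: human HepG2 liver cancer cells; series mostly up to about 83 µM; nearly all actives have a fitted effect of over 20% in size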)
Outline: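 Cytotoxicity was measured by ATP quantitation in HepG2 wells that had first been treated with compound for 1 hr and stained with m-MPI dye; CellTiter-Glo incubation was 30 min at room temperature.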

[6] = qHTS assay to test for compound auto fluorescence at 590 nm (red) in HepG2 cells (AID 720674)
Outline: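 Intrinsic compound fluorescence in the red window (Ex/Em 540/590 nm) is measured in attached HepG2 cells exposed for 1 hr, DMSO vehicle as baseline, benchmarked to Rose Bengal sodium.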

[7] = qHTS assay to test for compound auto fluorescence at 535 nm (green) in HepG2 cells (AID 720675)
[8] = qHTS assay to test for compound auto fluorescence at 460 nm (blue) in HEK293 cells (AID 720678)
Outline: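 Blue-channel (Ex/Em 405/460 nm) intensity measured in HEK293 cultures after overnight compound exposure at 37C; signal expressed relative to triamterene. Cells plated 2,000 per well in 10% dialyzed FBS medium and allowed 4-5 hr to attach.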

[9] = qHTS assay to test for compound auto fluorescence at 590 nm (red) in HEK293 cells (AID 720679)
Outline: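 Red-channel autofluorescence (Ex/Em 540/590 nm; Rose Bengal sodium reference) was measured after overnight 37C, 5% CO2 exposure of attached HEK293 cells, 2,000 per well in medium with 10% dialyzed FBS.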

[10] = qHTS assay to test for compound auto fluorescence at 535 nm (green) in HEK293 cells (AID 720680)
[11] = qHTS assay to test for compound auto fluorescence at 460 nm (blue) in HEK293 cell free culture (AID 720681)
Outline: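 Test compounds were pinned into cell-free culture medium (DMEM with 10% FBS) and fluorescence was read directly at Ex/Em 405/460 nm. Signals were expressed as fluorescence equivalents of triamterene, with DMSO vehicle as control.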

[12] = qHTS assay to test for compound auto fluorescence at 535 nm (green) in HEK293 cell free culture (AID 720682)
Outline: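 Steps: dispense DMEM/10% FBS into empty wells; pin in compound or DMSO; measure fluorescence at 485/535 nm. Values are fluorescein equivalents.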

[13] = qHTS assay to test for compound auto fluorescence at 590 nm (red) in HEK293 cell free culture (AID 720683)
Outline: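 Tox21 10K library compounds were pinned into cell-free DMEM with 10% FBS and fluorescence was read at excitation 540 nm. Activity is expressed as Rose Bengal sodium equivalency.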

[14] = qHTS assay to test for compound auto fluorescence at 590 nm (red) in HepG2 cell free culture (AID 720684)
Outline: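 Readout: intrinsic compound fluorescence at 590 nm emission after 540 nm excitation, scaled to Rose Bengal sodium. Matrix was cell-free MEM with 10% FBS; DMSO vehicle wells served as control.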

[15] = qHTS assay to test for compound auto fluorescence at 460 nm (blue) in HepG2 cell free culture (AID 720685)
Outline: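 Cell-free plates of MEM plus 10% FBS received 23 nL compound or DMSO vehicle; blue-channel (405/460 nm) intensity scored against triamterene as reference fluorophore.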

[16] = qHTS assay to test for compound auto fluorescence at 535 nm (green) in HepG2 cell free culture (AID 720686)
[17] = qHTS assay to test for compound auto fluorescence at 460 nm (blue) in HepG2 cells (AID 720687)
Outline: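 Cells (2,000/well in MEM with 10% FBS) attached overnight at 37 C, then were exposed to compound or DMSO for 1 hr at 37 C, 5% CO2. Fluorescence read at Ex/Em 405/460 nm, expressed as triamterene-equivalent signal.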

[18] = biological target: Glucocorticoid receptor (Homo sapiens) (UniProt P04150); assay: qHTS assay to identify small molecule agonists of the glucocorticoid receptor (GR) signaling pathway (AID 720691; active means well fitted activation curve with a large enough effect in the signal ratio in the repeat runs, not every such curve was filed as active; the % refers to the signal ratio)
Outline: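 Steps: seed GR-bla HeLa cells, incubate 4 h at 37 C/5% CO2; pin-transfer DMSO-dissolved compounds; incubate 18 h at 37 C; add LiveBLAzer B/G FRET substrate; after 2 h at room temperature, measure fluorescence.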

[19] = biological target: Glucocorticoid receptor (Homo sapiens) (UniProt P04150); assay: qHTS assay to identify small molecule antagonists of the glucocorticoid receptor (GR) signaling pathway (AID 720692; active means well fitted inhibition curve with a large enough effect in the signal ratio in the repeat runs, not every such curve was filed as active; the % refers to the signal ratio)
Outline: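 Antagonism was scored as loss of dexamethasone-driven (5 nM final) reporter signal in HeLa cells bearing a glucocorticoid response element–beta-lactamase construct, after 18 h compound exposure at 37 C and 2 h FRET substrate loading.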

[20] = qHTS assay for small molecule disruptors of the mitochondrial membrane potential (AID 720635)
Outline: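 HepG2 cells (2,000/well) attached overnight at 37C, then took compound for 1 hr at 37C, 5% CO2. Mito-MPS dye was added for 30 min; fluorescence was read at 490/535 nm (monomers) and 540/590 nm (aggregates).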
On the % scale 0 is the no-effect control and ±100 the full control effect.

Glucocorticoid receptor (Homo sapiens), sequence (P04150 whole entry, looked up): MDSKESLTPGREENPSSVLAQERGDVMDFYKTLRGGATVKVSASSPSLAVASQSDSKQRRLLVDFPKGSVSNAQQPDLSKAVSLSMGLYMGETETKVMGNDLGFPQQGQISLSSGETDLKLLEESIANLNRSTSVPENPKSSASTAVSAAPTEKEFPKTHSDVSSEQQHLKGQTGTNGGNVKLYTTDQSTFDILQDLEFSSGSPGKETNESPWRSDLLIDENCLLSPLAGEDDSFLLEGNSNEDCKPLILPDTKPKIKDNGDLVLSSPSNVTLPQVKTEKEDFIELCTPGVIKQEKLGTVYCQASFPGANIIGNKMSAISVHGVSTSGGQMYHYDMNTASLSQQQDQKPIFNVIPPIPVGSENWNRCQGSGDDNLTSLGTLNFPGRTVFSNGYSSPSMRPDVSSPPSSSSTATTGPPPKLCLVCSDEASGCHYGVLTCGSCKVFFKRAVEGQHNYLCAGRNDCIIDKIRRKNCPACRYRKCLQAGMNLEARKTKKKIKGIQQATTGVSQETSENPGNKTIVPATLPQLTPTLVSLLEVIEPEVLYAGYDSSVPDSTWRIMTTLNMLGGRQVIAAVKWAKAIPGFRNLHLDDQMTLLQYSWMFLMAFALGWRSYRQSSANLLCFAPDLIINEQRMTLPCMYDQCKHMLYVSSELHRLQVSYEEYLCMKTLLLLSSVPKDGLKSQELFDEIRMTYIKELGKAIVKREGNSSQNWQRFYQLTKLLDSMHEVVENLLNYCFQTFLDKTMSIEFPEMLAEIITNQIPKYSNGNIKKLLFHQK

CCOCCOCCOCC
inactive: outcome [1] | Potency [2] | outcome [3] | Potency [4] | outcome [5] | outcome [6] | outcome [7] | outcome [8] | outcome [9] | outcome [10] | outcome [11] | outcome [12] | outcome [13] | outcome [14] | outcome [15] | outcome [16] | outcome [17] | Potency [18] | outcome [19]

CCCOC(=O)C(C)O (stereo unspecified)
inactive: outcome [1] | Potency [2] | outcome [3] | Potency [4] | outcome [5] | outcome [6] | outcome [7] | outcome [8] | outcome [9] | outcome [10] | outcome [11] | outcome [12] | outcome [13] | outcome [14] | outcome [15] | outcome [16] | outcome [17]

CCCCCCCCC1CCC(=O)O1 (stereo unspecified)
inactive: outcome [1] | Potency [2] | outcome [3] | Potency [4] | outcome [5] | outcome [6] | outcome [7] | outcome [8] | outcome [9] | outcome [10] | outcome [11] | outcome [12] | outcome [13] | outcome [14] | outcome [15] | outcome [16] | outcome [17]

O=C(O)c1cc(Cl)cc([N+](=O)[O-])c1Cl
inactive: outcome [1] | Potency [2] | outcome [3] | Potency [4] | outcome [5] | outcome [6] | outcome [7] | outcome [8] | outcome [9] | outcome [10] | outcome [11] | outcome [12] | outcome [13] | outcome [14] | outcome [15] | outcome [16] | outcome [17] | Potency [18] | outcome [19]

NC(CO)C(=O)NNCc1ccc(O)c(O)c1O (stereo unspecified)
inactive: outcome [1] | Potency [2] | outcome [3] | Potency [4] | outcome [5] | outcome [6] | outcome [7] | outcome [8] | outcome [9] | outcome [10] | outcome [11] | outcome [12] | outcome [13] | outcome [14] | outcome [15] | outcome [17]

CC(=O)NCCCCCC(=O)O
inactive: outcome [1] | Potency [2] | outcome [3] | Potency [4] | outcome [5] | outcome [6] | outcome [7] | outcome [8] | outcome [9] | outcome [10] | outcome [12] | outcome [13] | outcome [14] | outcome [15] | outcome [16] | outcome [17]

Cc1cc(C(C)(C)C)c(O)c(C)c1CC1=NCCN1
inactive: outcome [1] | Potency [2] | outcome [3] | Potency [4] | outcome [5] | outcome [6] | outcome [7] | outcome [8] | outcome [9] | outcome [10] | outcome [11] | outcome [12] | outcome [13] | outcome [14] | outcome [15] | outcome [17] | Potency [18] | outcome [19]

CC1(CO)CN(c2ccccc2)NC1=O (stereo unspecified)
inactive: outcome [1] | Potency [2] | outcome [3] | Potency [4] | outcome [5] | outcome [6] | outcome [7] | outcome [8] | outcome [9] | outcome [10] | outcome [11] | outcome [13] | outcome [15] | outcome [17]

O=C(O)Cc1ccc(Cl)cc1Cl
inactive: outcome [1] | Potency [2] | outcome [3] | Potency [4] | outcome [5] | outcome [6] | outcome [7] | outcome [8] | outcome [9] | outcome [10] | outcome [11] | outcome [12] | outcome [13] | outcome [15] | outcome [17] | outcome [19]

COc1ccc(S(=O)(=O)N2c3ccc(Cl)cc3[C@@](O)(c3ccccc3Cl)[C@H]2C(=O)N2CCC[C@@H]2C(N)=O)cc1OC
inactive: outcome [1] | Potency [2] | outcome [3] | Potency [4] | outcome [5] | Potency [20] | outcome [6] | outcome [7] | outcome [9] | outcome [10] | outcome [12] | outcome [13] | outcome [14] | outcome [15] | outcome [16] | outcome [17] | Potency [18]

Cc1c(I)c(=O)n(-c2ccccc2)n1C
inactive: outcome [1] | Potency [2] | outcome [3] | Potency [4] | outcome [5] | outcome [6] | outcome [7] | outcome [8] | outcome [9] | outcome [10] | outcome [11] | outcome [12] | outcome [13] | outcome [15] | outcome [16] | outcome [17] | Potency [18]

N[C@@H](CCC(=O)Nc1ccc([N+](=O)[O-])cc1)C(=O)O
inactive: outcome [1] | Potency [2] | outcome [3] | Potency [4] | outcome [5] | outcome [6] | outcome [7] | outcome [8] | outcome [9] | outcome [10] | outcome [11] | outcome [12] | outcome [13] | outcome [14] | outcome [15] | outcome [17] | Potency [18] | outcome [19]

C=C1CC/C=C(\C)CC[C@@H]2[C@@H]1CC2(C)C
inactive: outcome [1] | Potency [2] | outcome [3] | Potency [4] | outcome [5] | outcome [6] | outcome [7] | outcome [8] | outcome [9] | outcome [10] | outcome [11] | outcome [13] | outcome [14] | outcome [15] | outcome [16] | outcome [17]

Nc1ccc([N+](=O)[O-])c(N)c1
inactive: outcome [1] | Potency [2] | outcome [3] | outcome [5] | outcome [6] | outcome [7] | outcome [8] | outcome [9] | outcome [10] | outcome [11] | outcome [12] | outcome [13] | outcome [14] | outcome [15] | outcome [16] | outcome [17] | Potency [18] | outcome [19]
active: Potency [4] 47.3 µM

O=C1c2ccccc2C(=O)C1c1ccccc1
inactive: outcome [1] | Potency [2] | outcome [3] | Potency [4] | outcome [5] | fluorescence, relative to Rose Bengal [6] 0.709% [at 18.6 µM] | fluorescence, % of fluorescein control [7] 0.0928% [at 18.6 µM] | fluorescence, % of triamterene [8] -0.166% [at 18.6 µM] | fluorescence, % of fluorescent control [9] 0.0127% [at 18.6 µM] | fluorescence, % of fluorescein [10] -0.0324% [at 18.6 µM] | fluorescence, % of fluorescent control [11] -0.0862% [at 18.6 µM] | fluorescence, % of fluorescent control [13] 0.0114% [at 18.6 µM] | fluorescence, % of Rose Bengal [14] -0.261% [at 18.6 µM] | fluorescence, % of fluorescent control [15] -0.0248% [at 18.6 µM] | fluorescence, % of fluorescein control [16] -0.0587% [at 18.6 µM] | fluorescence, % of fluorescent control [17] -0.0075% [at 18.6 µM] | Potency [18]
